{"source": "paper PMC5540273", "about": "(PLoS ONE, 2017);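 further: KINOMEscan kinase panel screen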"}
{"test_system": "RIOK2", "conditions": "concentration: 1 μM, replicates: in singlicate; n = 1", "units": {"%Inh": "%"}}
{"smiles": "COCCOCCOc1cc2ncc3c4ccc(C#N)cc4[nH]c3c2cc1OC", "%Inh": 0}
{"smiles": "CCn1c(-c2nonc2N)nc2c(C#CC(C)(C)O)ncc(OCCCCN)c21.O=C(O)C(F)(F)F.O=C(O)C(F)(F)F", "note": "[GSK507274]", "%Inh": 0}
{"smiles": "Cn1cc(-c2[nH]c3cc(NC(=O)[C@H](N)C4CCCCC4)cc4c3c2C=NNC4=O)cn1", "%Inh": 21}
{"smiles": "COc1cc(Nc2ncc3c(C)nc(-c4cc5ccccc5[nH]4)n3n2)cc(OC)c1OC", "note": "[GW869516]", "%Inh": 0}
{"smiles": "COc1ccc(Nc2nccc(NCCNC(=O)c3cc4ccccc4s3)n2)cc1", "note": "[GSK1379896]", "%Inh": 0}
{"smiles": "Cl.Cl.NCC(C(=O)Nc1cc(Br)c(-c2ccnc3[nH]ccc23)s1)c1ccccc1", "note": "(centres unmarked) [GSK1269851]", "%Inh": 19}
{"smiles": "Cc1ccc(C)c(NC(=O)NC2CCN(c3ccnc(Nc4ccc(F)cc4)n3)C2)c1", "note": "(centres unmarked) [GSK1379720]", "%Inh": 0}
{"smiles": "CN1CCN(CCCNc2nccc(-c3c(-c4ccc(F)cc4)nn4cc(C(F)(F)F)ccc34)n2)CC1", "note": "[GW621581]", "%Inh": 4}
{"smiles": "O=C(Nc1cccc(-c2nn3ccccc3c2-c2ccnc(Nc3cccc(F)c3)n2)c1)c1c(F)ccc(F)c1Cl", "note": "[GSK357952]", "%Inh": 51}
{"smiles": "Nc1ncc(-c2cccnc2)c2scc(-c3ccc4c(c3)CCN4C(=O)Cc3ccccc3)c12", "note": "[GSK683281]", "%Inh": 96.6}
{"smiles": "Cc1cccc(Nc2nc(N[C@H]3CCNC3)ncc2C(N)=O)c1.Cl", "note": "[GSK2197149]", "%Inh": 28}
{"smiles": "Cc1ccc(C(=O)N2CC[C@@H](O)C2)cc1-n1c(C)cc(OCc2ccc(F)cc2F)c(Br)c1=O", "%Inh": 0}
{"smiles": "Cl.c1ccc(-c2ccc3c(Nc4ccc5[nH]ccc5c4)ccnc3c2)nc1", "note": "[GW440138]", "%Inh": 0}
{"smiles": "Cl.NC(=O)c1cccc(Nc2nccc(Nc3ccc(Oc4c(Cl)cccc4Cl)c(Cl)c3)n2)c1", "note": "[GW659009]", "%Inh": 53}
{"smiles": "CSc1cccc2c(-c3ccncn3)c(-c3ccc(F)cc3)nn12", "note": "[GW514786]", "%Inh": 0}
{"smiles": "Cl.Cl.NCC(NCc1ccc(-c2ccnc3[nH]ccc23)s1)c1ccccc1", "note": "(centres unmarked) [GSK1321565]", "%Inh": 44}
{"smiles": "COC(=O)Nc1nc2ccc(Oc3ccc(NC(=O)Nc4cc(C(F)(F)F)ccc4F)cc3)cc2n1C.Cl", "note": "[GW692089]", "%Inh": 0}
{"smiles": "O=C(Nc1n[nH]c2cc(-c3ccoc3)ccc12)C1CC1", "note": "[SB-738481]", "%Inh": 5}
{"smiles": "Fc1ccc(-c2ncn(C3CCNCC3)c2-c2ccnc(Oc3ccc(-c4ccccc4)cc3)n2)cc1", "note": "[SB-245391]", "%Inh": 0}
{"smiles": "Cn1cc(-c2ccc3c(c2)CCN3C(=O)Cc2cccc(Cl)c2)c2c(N)ncnc21", "note": "[GSK2606590]", "%Inh": 19}
{"smiles": "Cc1ccc(S(=O)(=O)Nc2ccc(Nc3nccc(Nc4cccc5[nH]ncc45)n3)cc2)cc1", "note": "[GSK581271]", "%Inh": 40}
{"smiles": "O=C(O)C(F)(F)F.O=C(O)C(F)(F)F.O=c1[nH]ccc2nc(N[C@@H]3CCCNC3)nc(Nc3ccc(S(=O)(=O)N4CCOCC4)cc3)c12", "note": "[GSK2177277]", "%Inh": 65}
{"smiles": "C[C@@H](Oc1cc(-n2cnc3cc(-c4ccnc(NCCS(C)(=O)=O)c4)ccc32)sc1C(N)=O)c1ccccc1Cl", "note": "[GSK907232]", "%Inh": 22}
{"smiles": "c1ccc(-c2cnc3nccnn23)cc1", "note": "[AH20685]", "%Inh": 0}
{"smiles": "CCCCc1nn2ncccc2c1-c1ccnc(Nc2ccc(N3CCN(C)CC3)cc2)n1", "note": "[GW684941]", "%Inh": 44}
{"smiles": "Cc1occc1-c1ncc(OC[C@@H](N)Cc2c[nH]c3ccccc23)cc1-c1ccc2[nH]nc(C)c2c1.O=C(O)C(F)(F)F", "note": "[GSK682037]", "%Inh": 6}
{"smiles": "Oc1cc(Nc2ccnc3cc(I)ccc23)ccc1F", "note": "[GW552771]", "%Inh": 29}
{"smiles": "Cc1ccc(C(=O)Nc2ccc(Nc3ccnc4cc(-c5nccs5)ccc34)cc2O)cc1.Cl", "note": "[GW494702]", "%Inh": 7}
{"smiles": "c1ccc(-c2n[nH]cc2Nc2ccnc3ccccc23)nc1", "note": "[GW694077]", "%Inh": 86}
{"smiles": "C[C@@H]1CC[C@@H](C(=O)Nc2ccccc2)CN1c1cc(-c2ccc3c(N)n[nH]c3c2)nc(N)n1", "note": "[GSK2286062]", "%Inh": 52}
{"smiles": "CN(C)S(=O)(=O)c1cc(-c2ccc3nccc(-c4cccc(S(N)(=O)=O)c4)c3c2)cnc1N", "note": "[GSK1669921]", "%Inh": 23}
{"smiles": "CCS(=O)(=O)c1ccc(OC)c(Nc2nccc(-c3c(-c4cccc(NC(=O)c5c(F)cccc5F)c4)nn4ncccc34)n2)c1", "note": "[GSK326180]", "%Inh": 0}
